In all, about 310,000 compounds went through this assay and about 18,000 (5.8%) were called active. Entries that show only a call come without a potency. About 22% were inconclusive and are not listed. This is one part of a sample in which actives are shown more often than they occur. Values without a mark were called inactive. Calls come from the whole dose curve; as a rule, active = well fitted inhibition curve with a large enough effect; inconclusive = small, poorly fitted or top-dose-only effect, or another doubt; inactive = no such curve, though single readings can be large or run the other way.
test: Primary qHTS for delayed death inhibitors of the malarial parasite plastid, 48 hour incubation; conditions: P. falciparum luciferase growth in erythrocytes; series mostly up to 28.7 µM
In short: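 Luminescence readout; reporter = integrated firefly luciferase in P. falciparum. RBC culture at 2% hematocrit, 0.1% parasitemia final, 37 C/5% CO2; decreased signal taken as growth inhibition.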
Potency is the fitted concentration of half-maximal effect.

Structure (SMILES)	Potency	activity change, negative = inhibition
O=C(O)Cc1ccc(-c2ccccc2)cc1	inactive	–
O=C(COC(=O)c1ncc(Cl)c(Cl)c1Cl)NNC(=O)c1ccccc1	inactive	–
O=C(COc1nsnc1N1CCOCC1)Nc1ccccc1Cl	inactive	–
O=C(c1ccc(OC2CCN(C/C=C/c3ccc(F)cc3)CC2)cc1)N1CCCCC1	11.7 µM (active)	–
COc1ccc(C(=O)C2CCCN(C(=O)c3cc(C)on3)C2)cc1F (stereo unspecified)	inactive	–
O=C(NCc1cccc(C(F)(F)F)c1)c1cccc(S(=O)(=O)N2CCN(Cc3ccccc3)CC2)c1	inactive	–
CCn1c(SCC(=O)Nc2ccc3c(c2)OCCO3)nc2c(c1=O)SC(C)C2 (stereo unspecified)	inactive	–
Cc1cc(C)cc(C(=O)NCCN2CCOCC2)c1	inactive	–
O=C(CC1Nc2ccccc2NC1=O)Nc1ccccc1 (stereo unspecified)	11.7 µM (active)	–
CCOC(=O)/C(C#N)=C/c1ccc(N2CCN(Cc3ccccc3)CC2)cc1	inactive	–
CC1Cc2ccccc2N1S(=O)(=O)c1cccc(C(=O)NCC(c2ccco2)N2CCCC2)c1 (stereo unspecified)	11.7 µM (active)	–
CCOc1ccc(NC(=O)COc2ccc(C(=O)N3CCC(C(N)=O)CC3)cc2OC)cc1	inactive	–
O=C(CCCCn1c(=O)[nH]c2ccccc2c1=O)NCc1ccc2c(c1)OCO2	inactive	–
O=C(CSc1ccc(-c2ccccn2)nn1)Nc1ccccc1	inactive	–
COc1ccc(S(=O)(=O)n2cnc3ccccc32)c(C)c1	inactive	–
CCCCc1nc2cc(C(=O)NCCc3cnn(C)c3)ccc2o1	inactive	–
O=S(=O)(c1cccc(Cn2nnc(-c3ccc(F)cc3)n2)c1)N1CCOCC1	inactive	–
COc1ccc(C(=O)N2CCCN(C)CC2)c(OC)c1	inactive	–
CCc1cccc(NC(=S)N(CCN(C)C)C2CCN(C(C)C)CC2)c1	–	-29.2% [at 0.00184 µM]
C=CC(COCc1ccccc1)N(Cc1ccccc1)S(=O)(=O)c1ccccc1Br (stereo unspecified)	9.28 µM (active)	–
O=c1oc2ccc(C#CC3(O)CCCCC3)cc2cc1-n1cc(-c2ccsc2)nn1	inactive	–
CCOc1ccc(C(C)=O)cc1COC(=O)CN1C(=O)NC2(CCCC2)C1=O	13.1 µM (active)	–

Structure (SMILES)	Potency	activity change, negative = inhibition
NC(=O)COC(=O)c1ccc2c(c1)C(=O)N(Cc1ccco1)C2=O	inactive	–
O=C(CCNC(=O)c1ccc(Br)cc1)NCCCc1ccccc1	inactive	–
O=C(COC(=O)C1CC2CCCC(C1)C2=O)NC(=O)c1ccccc1 (stereo unspecified)	inactive	–
CCOc1ccc(NC(=O)c2ccc(NC(=O)C3CCCO3)cc2)cc1 (stereo unspecified)	inactive	–
CCC(C)Sc1nc2c(c(=O)[nH]c(=O)n2C)n1CC(O)COc1cccc2ccccc12 (stereo unspecified)	10.4 µM (active)	–
Cc1ccccc1N(C(=O)CNC(=O)c1cccs1)C(C(=O)NC1CCCC1)c1ccncc1 (stereo unspecified)	inactive	–
COc1ccc(-c2onc3ccc(C(C)=O)cc23)cc1	inactive	–
C=CCOc1ccccc1NC(=O)CN1C(=O)CNC1=O	inactive	–
CC(C)C(NS(=O)(=O)c1cccs1)C(=O)Nc1nc(C(C)(C)C)cs1 (stereo unspecified)	11.7 µM (active)	–
C/C(=N\N(C)C)c1ccc(OCCOc2ccc([N+](=O)[O-])cc2)cc1	inactive	–
NC(=O)CSC1=Nc2ccccc2C2=NC(CCC(=O)NCc3ccc(F)cc3)C(=O)N12 (stereo unspecified)	inactive	–
O=C(NC1CCN(Cc2ccccc2)CC1)c1ccccc1F	inactive	–
Cc1cc2oc(=O)cc(CN3CCN(Cc4ccccc4)CC3)c2cc1C	inactive	–
C(=N\N1CCN(c2ccccn2)CC1)/C1=C(N2CCOCC2)C(=C/c2ccccc2)/CC1	10.4 µM (active)	–
Cc1cccc(-n2c(SCC(=O)Nc3cccc(S(=O)(=O)NC4=NCCCCC4)c3)nc3ccccc3c2=O)c1C	13.1 µM (active)	–
CSc1ccc(CNCCN2CCOCC2)cc1	inactive	–
CC[C@@H](C)[C@H](NC(=O)CCc1c(C)c2cc3c4c(oc3c(C)c2oc1=O)CCCC4)C(=O)O	inactive	–
COc1ccc(C(=O)Nc2nncs2)c(OC)c1	inactive	–
COc1ccc(-n2nc(C(=O)NCC(=O)N3CCN(c4ccccc4OC)CC3)c3ccccc3c2=O)c(OC)c1	1.04 µM (active)	–
CCOC(=O)N1CCN(S(=O)(=O)c2ccc(OC)cc2)CC1	inactive	–
Cc1ccccc1NC(=O)C(C)OC(=O)CCC(=O)N(CC(C)C)c1c(N)n(CC(C)C)c(=O)[nH]c1=O (stereo unspecified)	inactive	–
O=C(O)CSCC(=O)Nc1cccc(C(F)(F)F)c1	inactive	–

Structure (SMILES)	Potency	activity change, negative = inhibition
Cc1[nH][nH]c(=O)c1C(c1ccc2c(c1)OCO2)c1c(C)[nH][nH]c1=O	inactive	–
O=C(NC1CCN(S(=O)(=O)c2ccc(F)cc2)CC1)c1ccccc1	inactive	–
O=C(Nc1ccccc1)N1CCN(C2c3ccccc3-c3ccccc32)CC1	2.62 µM (active)	–
COc1ccc(C(=O)NCC(=O)N/N=C/c2cccnc2)cc1	inactive	–
CCOc1ccc(OCC(=O)OC(C)C(=O)NC2CCCCC2C)cc1 (stereo unspecified)	inactive	–
O=C(NNS(=O)(=O)c1ccc(F)cc1)c1ccc([N+](=O)[O-])cc1Cl	inactive	–
CCc1noc(C)c1C(=O)Nc1nc(-c2ccccc2)cs1	inactive	–
Cn1c(=O)n(C)c2cc(C(=O)Nc3ccc(Br)cc3)ccc21	inactive	–
Cc1ccccc1NC(=O)CSc1nc2ccc(Nc3nc(N4CCOCC4)nc(N4CCOCC4)n3)cc2s1	inactive	–
CC[C@H]1CN2CCc3cc(OC)c(OC)cc3[C@@H]2C[C@@H]1C[C@H]1NCCc2cc(OC)c(OC)cc21	0.0828 µM (active)	–
COc1cc(/C=N/N2CCN(c3ccccc3)CC2)ccc1OC(C)=O	inactive	–
Cc1nnnn1/C(=C\c1ccccc1)C(=O)OCC(=O)N1CC2(C)CC1CC(C)(C)C2 (stereo unspecified)	11.7 µM (active)	–
O=C(Nc1cccc(C(F)(F)F)c1)c1cnccn1	inactive	–
CCCN1CCN(C(=O)CCCNC(=O)c2ccc(Cl)cc2)CC1	inactive	–
Cc1ccc(CN(CC(=O)NC2CCCCC2)C(=O)c2csnn2)cc1	inactive	–
COc1ccc(C(=O)N2CCN(c3ncccn3)CC2)cc1S(=O)(=O)N1CCOCC1	inactive	–
S=C(NCCCc1ccccc1)Nc1ccc(Br)cc1	inactive	–
Cc1cc(C)c2nc(-c3ccco3)cc(C(=O)O)c2c1	inactive	–
COc1ccccc1N(C(=O)Cn1nnc2ccccc21)C(C(=O)NCc1ccco1)c1ccc(C)o1 (stereo unspecified)	13.1 µM (active)	–
CN(C1CCS(=O)(=O)C1)S(=O)(=O)c1ccc2ccccc2c1 (stereo unspecified)	inactive	–
O=C(O)c1ccccc1-c1ccccc1C(=O)Nc1ccccc1Br	inactive	–
Cc1[nH]c2c(C(=O)N3CCCC(CCC(=O)NCc4ccccc4F)C3)cccc2c1C (stereo unspecified)	11.7 µM (active)	–

Structure (SMILES)	Potency	activity change, negative = inhibition
CCN(CC)CCn1c2c(c(SCC(=O)Nc3nc4ccccc4s3)nc1=O)CCCC2	inactive	–
Cc1[nH]c(C)c(S(=O)(=O)N2CCC(C)CC2)c1C(=O)N1CCCC1	inactive	–
CCc1cc2c(NC(Cc3ccccc3)C(=O)O)ncnc2s1 (stereo unspecified)	inactive	–
CN(CC(=O)NCc1ccc(Cl)cc1)S(=O)(=O)c1cccs1	inactive	–
COc1ccccc1C(=O)Nc1cccc(C(=O)N2CCOCC2)c1	inactive	–
Cc1cccn2c(=O)c(/C=C(\C#N)S(=O)(=O)c3ccc(Cl)cc3)c(N3CCC(C(N)=O)CC3)nc12	inactive	–
Cc1ccc(C(=O)N/C(=C\c2ccc(F)cc2)C(=O)NCCN2CCOCC2)cc1	inactive	–
O=C(Nc1ccc(Cl)c(Cl)c1)c1ccccc1NC(=O)C1CC=CCC1C(=O)O (stereo unspecified)	inactive	–
CCOc1cccc2cc(C(=O)OCC(=O)Nc3c(C)cccc3CC)c(=O)oc12	inactive	–
CCC1C(=O)NCCN1C(=O)c1ccc2nc(Cc3ccc(OC)cc3)oc2c1 (stereo unspecified)	inactive	–
CC(=O)c1ccc(NC(=O)N[C@@H](Cc2ccccc2)C(=O)O)cc1	inactive	–
CC(Oc1ccc(Br)cc1)C(=O)NC1CCCCCC1 (stereo unspecified)	inactive	–
O=C(CNCc1cccs1)Nc1cc(S(=O)(=O)N2CCCC2)ccc1Cl	inactive	–
O=C(Cc1ccccc1)Nc1ccc(NC(=O)c2cccnc2)cc1	inactive	–
CC(=O)Nc1ccc(/C=C/C(=O)c2ccccc2)cc1	inactive	–
CC(=O)N/C(=N/c1nc(C)cc(C)n1)Nc1ccc(F)cc1F	inactive	–
O=C1N=C(N2CCOCC2)S/C1=C\C=C/c1ccccc1	inactive	–
CC(=O)COc1ccc2c(-c3ccccc3)cc(=O)oc2c1	inactive	–
CCC(=O)Nc1nnc(S(=O)(=O)N2CCCc3ccccc32)s1	inactive	–
Cc1nc(NNC(=O)c2ccccc2)cc(-c2ccccc2)n1	inactive	–
Cc1cccc2c1N(CC(=O)OC(C)C)C(=O)C2=O	inactive	–
CSc1nc(-c2ccccc2)nc(C(Cl)Cl)n1	inactive	–

Structure (SMILES)	Potency	activity change, negative = inhibition
Cc1cc(Br)ccc1NC(=O)CN(C)C(=O)CN1C(=O)NC2(CCCC2)C1=O	inactive	–
CS(=O)(=O)N(CC(=O)N1CCCCCC1)c1cccc(Cl)c1Cl	inactive	–
COc1ccc(S(=O)(=O)N2CCN(C)CC2)c(C)c1	inactive	–
O=C(Nc1ccccc1C(F)(F)F)N1CCCC1c1cccnc1 (stereo unspecified)	inactive	–
O=C(OCCN=C1NS(=O)(=O)c2ccccc21)c1cccc([N+](=O)[O-])c1	inactive	–
CC(C)(C)NC(=O)C(c1ccco1)N(Cc1ccc2c(c1)OCO2)C(=O)Cn1nnc2ccccc21 (stereo unspecified)	8.28 µM (active)	–
COC(=O)c1[nH]c2ccccc2c1NC(=O)CN1CCCc2ccccc21	2.08 µM (active)	–
Cc1ccc(CNC(=O)CSc2nnc3c(n2)[nH]c2ccc(F)cc23)cc1	inactive	–
COc1ccccc1CCNS(=O)(=O)c1cn(C)nc1C	inactive	–
COc1cc(OC)c(N2CC(C(=O)Nc3cc(Cl)ccc3N3CCOCC3)CC2=O)cc1Cl (stereo unspecified)	11.7 µM (active)	–
CSc1ccc(S(=O)(=O)NCC(=O)OCC(=O)NC2(C#N)CCCCC2)cc1[N+](=O)[O-]	inactive	–
O=C(CN1C(=O)c2cccc3cccc(c23)C1=O)N1CCCCC1	inactive	–
Cc1ccc(-c2noc(C3CCCN(C(=O)c4cccc(Cl)c4)C3)n2)o1 (stereo unspecified)	inactive	–
CNC(=O)COC(=O)c1cc(-c2ccc(OC)cc2)nc2ccccc12	inactive	–
CCCCCCSc1ccc([C@@H]2[C@@H]3C(=O)N(CC)C(=O)[C@@H]3[C@]3(C(=O)OC)CCCCN23)cc1OC	1.85 µM (active)	–
O=C(Nc1ccc(C(=O)N2CCCCC2)cc1)c1cccc([N+](=O)[O-])c1	inactive	–
CCCS(=O)(=O)N1CCCC(C(=O)N2CCN(c3ccccc3)CC2)C1 (stereo unspecified)	inactive	–
COc1ccc(C2=NOC(Cn3nc(C(=O)NCc4ccc5c(c4)OCO5)cc3-c3ccccc3)C2)cc1 (stereo unspecified)	9.28 µM (active)	–

Reference: PubChem BioAssay AID504832 (National Center for Advancing Translational Sciences (NCATS), 2011)
